Growth data for nine compounds are collected here from PubChem BioAssay (NCI).

Common to all, as to assay: NCI-60 one-dose screen, 48 h (100 = growth as untreated, 0 = no growth, -100 = all killed)
Common to all, as to settings: 10 µM unless noted

Assay [1] concerns NCI-H23 lung.
For assay [2], the system named is NCI-H226 lung.
Assay [3] has as its system NCI-H322M lung.
Assay [4] has as its system HOP-62 NSCLC.
The subject of assay [5] is NCI-H460 lung.
The subject of assay [6] is NCI-H522 lung.
Assay [7] has as its system A549/ATCC NSCLC.
Assay [8] has as its system 786-0 renal.
In assay [9] the test system is COLO 205 colon.
In assay [10] the test system is DU-145 prostate.
The test system of assay [11] is K-562 leukemia.
The test system of assay [12] is MALME-3M melanoma.
The test system of assay [13] is MDA-MB-231 breast.
Assay [14] concerns RXF 393 renal.
Assay [15] relates to SF-268 CNS.
The test system of assay [16] is SF-539 CNS.
Assay [17] deals with UACC-257 melanoma.
For assay [18], the system named is M14 melanoma.
Assay [19] deals with HCT-15 colon.
Assay [20] deals with SF-295 CNS.

About 83,000 compounds went through this panel and 20% of them were active in at least one assay; those are over-represented in the sample as a whole.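 Negative percent growth values reflect cell death: -40 means 40% of the cells present at the start died, and -100 means all died.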 Unmarked numbers belong to inactive results. Active and inactive are the calls of the source. Rule for the calls: active = growth percent below 10; inactive = the rest.

`Nc1nc(SCc2ccccc2Cl)c(-c2ccccc2)c(SCc2ccccc2Cl)n1`: the growth in assay [1] is 83.2%; in [2], 105%; in [3] it was 107%; in assay [4], 87.9%; in assay [5], 85.6%; in assay [6], 79.3%. Also, the growth in assay [7] was 79.3%; in [8] it was 104%; in assay [9], 95%; in assay [10], 98.2%; in assay [11] it was 85.3%; in assay [12] it was 110%. Besides, the growth in [13] was 109%; in [14], 115%; in assay [15], 105%; in [16] it was 114%; in [17] it was 92.4%; in assay [18], 95.3%. Besides, in [19], the growth is 81.3%.

As to `CCCCCCOc1ccc(/C=N/NC(N)=S)cc1`, the growth in assay [1] is 54.3%; in [2], 66%; in assay [3], 122%; in assay [4], 100%; in [5], 92.6%; in assay [6], -64% (active). Further, the growth in assay [7] was 88.3%; in [8] it was 9.39% (active); in [9], 50.2%; in assay [10], 71.9%; in assay [11] it was 17.8%; in assay [12], 17.9%. The growth is 29.5% in [13]; 22.6% in [14]; 47.2% in assay [15]; 16.5% in assay [16]; 48.2% in assay [17]; 44.6% in [18]. In assay [19], the growth was 33.9%.

With `C=C1c2c(C)nn(-c3ccc(C#CCOC4OC(CO)C(O)C(O)C4O)cc3)c2N(C)C23C[C@H]1C1(C)c4c(C)nn(-c5ccc(C#CCOC6OC(CO)C(O)C(O)C6O)cc5)c4N(C)C(C)(C[C@H]12)C3` (stereo partly specified), the growth in assay [1] was 12.4%; in assay [2], 23.4%; in assay [3] it was 1.68% (active); in assay [4], 3.61% (active); in [5], -45.9% (active); in assay [6], -3.82% (active). For the same compound, the growth in assay [7] is 24.9%; in assay [8] it was 17.2%; in assay [9], 8.45% (active); in assay [10], 16.9%; in [11], 9.32% (active); in [12], 5.2% (active). Besides, the growth was 5.4% (active) in assay [13]; 37.5% in [14]; 7.57% (active) in assay [15]; -15.3% (active) in [16]; 34.2% in assay [17]; 0.248% (active) in assay [18]. Also, in assay [19], the growth was 21.7%.

Turning to `CN(C)c1ccc2c(c1)/C(=N/O)c1ccccc1-2`, the growth was 89% in assay [1]; 91.8% in [2]; 113% in [3]; 92.2% in assay [4]; 97.2% in assay [5]; 89% in assay [6]. Also, the growth is 84.2% in [7]; 104% in assay [8]; 103% in [9]; 105% in [10]; 29.7% in [11]; 87.9% in assay [12]. In addition, the growth in assay [13] is 89.8%; in assay [14], 81%; in assay [15] it was 78.3%; in assay [16], 60%; in assay [17] it was 81.6%; in assay [18], 69.7%. For the same compound, in assay [19], the growth is 78.7%.

For the compound `C/C(=C\CCc1ccsc1)CC/C=C(\C)CCCN1CCC(CO)CC1`, the growth is 61.4% in assay [1]; 63.4% in assay [2]; 76.2% in assay [3]; 62.1% in assay [4]; -46.3% (active) in [5]; 27.7% in [6]. For the same compound, the growth in [7] was 36.6%; in [8] it was 5.43% (active); in assay [9], -54.9% (active); in [10], 64.5%; in [11], -51.4% (active); in assay [12], -66.9% (active). The growth in assay [13] is 19.6%; in [15], 60.6%; in assay [20], 7.65% (active); in [16], 9.87% (active); in assay [17], -32.4% (active); in assay [18] it was -47.4% (active). In addition, the growth in assay [19] is 0.233% (active).

In the case of `C[C@]12CC[C@@H]3c4ccc(O)cc4CC[C@H]3[C@@H]1CC[C@@H]2NS(=O)(=O)c1cccc(Br)c1`, the growth in assay [1] is 68.1%; in [2] it was 60.5%; in [3], 70.6%; in assay [4], -16.6% (active); in assay [5] it was 61.7%; in assay [6] it was 40.4%. Further, the growth in assay [7] was 43.2%; in assay [8] it was 70.3%; in [9], 64.7%; in [10], 75%; in assay [11] it was 30.1%; in assay [12] it was 63.2%. The growth in [13] was 71.1%; in [14] it was 42.6%; in assay [15], 59.7%; in [16], 85.6%; in assay [17] it was 80.3%; in assay [18], 68.9%. In addition, the growth in assay [19] was 50.9%.

On to `COc1cccc(C2C(C#N)=C(N)Oc3cc(OC)ccc32)c1` (stereo unspecified), for which the growth in assay [1] was 16.2%; in [2], 72.6%; in [3], 32.6%; in assay [4], 24.6%; in [5] it was 7.42% (active); in assay [6], -38.4% (active). For the same compound, the growth is 15.6% in assay [7]; 29.9% in [8]; -73.4% (active) in [9]; -15.2% (active) in [10]; -4.51% (active) in assay [11]; 36.6% in [12]. The growth in assay [13] is -15.4% (active); in [14], 26.9%; in assay [15], 18.3%; in assay [16], -13.3% (active); in [17], 59.2%; in assay [18], 12.6%. For the same compound, in assay [19], the growth is 10.4%.

`NNC(=O)NO`: the growth was 98.6% in assay [1]; 103% in assay [2]; 93% in [3]; 88.9% in assay [4]; 105% in assay [5]; 86% in assay [6]. Also, the growth was 101% in [7]; 98.5% in assay [8]; 111% in [9]; 109% in [10]; 94.8% in [11]; 98.6% in assay [12]. For the same compound, the growth is 122% in assay [13]; 115% in assay [14]; 104% in assay [15]; 104% in [16]; 112% in assay [17]; 102% in assay [18]. Further, in assay [19], the growth is 102%.

Regarding `O=C(c1ccccc1)c1ccco1`, the growth is 99.2% in assay [1]; 106% in [2]; 105% in assay [3]; 105% in [4]; 105% in assay [5]; 89.3% in assay [6]. Also, the growth was 97% in [7]; 101% in assay [8]; 109% in [9]; 113% in assay [10]; 102% in [11]; 108% in [12]. The growth in [13] was 93.6%; in assay [14], 131%; in assay [15], 98.5%; in assay [16], 92.5%; in [17], 89.3%; in assay [18], 98.7%. Also, the growth in assay [19] was 104%.
